Values joined by “and” are separate entries in the source; they are usually repeats but may differ in a detail not shown here. Equal entries are not always repeated. Some structures have more than one record in an assay (separate samples or runs), and their calls can disagree. Active and inactive are the calls of the source.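 Rule for the calls, unless noted: active = normalized viability below 100% at a tested concentration; inactive = the rest.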
Columns and labels:
[1] = Wnt pathway potentiators raising nuclear beta-catenin – imaging, WNT3A-conditioned medium, mouse C2C12, NPC library, primary screen (AID 1117326; in the data active = nuclear beta-catenin stimulation mostly above about 4.2%, no sharp cut-off; inactive = mostly below about 10%); settings: stronger effect = higher value
[2] = stimulators of insulin release from INS-1E, primary screen, cell-based, 5 mM glucose, NPC library (AID 1117329;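 active = compound raises insulin release from rat beta cells at 5 mM glucose, no numeric limit stated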); settings: rat INS-1E insulin secretion, at 10 µM, stronger effect = higher value
[3] = growth inhibition of GSK3B-pretreated HCT116 cells – cell-based, CellTiter-Glo, 0.2 to 20 µM (AID 1117336;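 active = compounds lowering colon cancer cell viability after pretreatment blocking the GSK3B kinase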); settings: HCT116 viability after GSK3B inhibitor, at 20 µM, stronger effect = higher value
[4] = inhibition of endothelial tube formation, primary screen, imaging, VEGF stimulated, CD31 staining, tube area, NPC library (AID 1117340;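 active = compound that reduces growth-factor-driven endothelial tube area in a mixed cell culture, no cutoff stated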); settings: VEGF-stimulated ADSC/ECFC co-culture, at 10 µM, stronger effect = higher value
[5] = GLP1 release stimulators, primary, NCI-H716, NPC library (AID 1117341;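 active = compound raises GLP1 secretion from the human gut endocrine cells, with no numeric limit stated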); settings: NCI-H716 cells, at 10 µM, stronger effect = higher value
[6] = HCT116 colon cancer cell growth inhibition, primary screen, CellTiter-Glo luminescence, NPC library (AID 1117342;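 active = compounds that lower survival of HCT116 colon cancer cells in the luminescence readout, no numeric limit stated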); settings: at 20 µM (top of the series)
[7] = reduced SW480 viability measured with CellTiter-Glo, NPC library, primary (AID 1117343;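 active = compounds that lower viability of the colon cancer cells in the luminescence readout, with no numeric limit stated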); settings: CellTiter-Glo luminescence; at 20 µM (top of the series)
[8] = NPC library primary testing for decreased DLD-1 cell viability via CellTiter-Glo (AID 1117346;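 active = compounds that lower survival of DLD-1 colon cancer cells in the luminescence readout, no cutoff given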); settings: DLD-1 viability, CellTiter-Glo luminescence; at 20 µM (top of the series)
[9] = target: 6-phosphogluconate dehydrogenase, decarboxylating (Homo sapiens) (UniProt P52209); assay: inhibition of human phosphogluconate dehydrogenase – biochemical, recombinant enzyme, NADPH absorbance, primary screen (AID 1159550;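 active = at least 20% inhibition of 6-phosphogluconate dehydrogenase activity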); settings: recombinant 6PGD, NADPH absorbance 341 nm; at 10 µM; stronger effect = higher value
[10] = modulation of C. elegans fzo-1 (AID 1259413; call rule not given here;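 note: fzo-1 mutant C. elegans worms in liquid wells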); settings: C. elegans fzo-1 modulator screen, mean read-out; stronger effect = higher value
[11] = EMT-state selective cytotoxicity in co-culture – imaging, PC-3E GFP, TEM4-18 mCherry, primary screen (AID 1345086;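 active = compounds killing one labelled cell type while sparing the other, by normalised counts and ratio limits, not self-fluorescent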;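 for all read-outs here: cells exposed to compound for 72 h before imaging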;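 for red/green cell ratio (normalised): normalised mesenchymal count divided by normalised epithelial count so high means epithelial killing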); settings: PC-3E GFP / TEM4-18 mCherry co-culture, imaging cell counts, at 1 µM; for red/green cell ratio (normalised): actives lie on both sides, counts scaled to control wells, 1 = unselective
[12] = viability loss with induced miR-34 in A549 – imaging, A549 dox-inducible miR-34, nuclei and caspase counts, primary screen (AID 1347080;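 active = compounds whose cell count with miR-34 switched on is under 0.7 times the count with it off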); settings: A549 miR-34 inducible, Hoechst nuclei count, 48 h
[13] = MELAS cybrid and Rieske KO viability enhancers – cell-based, MELAS cybrids, Rieske KO mouse fibroblasts, CellTiter-Glo, primary screen (AID 1508586;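 active = mean z-score across replicates of 1.96 or higher in either the MELAS or the Rieske mutant cell line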;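 note: z relative to plate mean and SD of compound and empty wells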); settings: low glucose
[14] = target: NAD(+) hydrolase SARM1 (Homo sapiens) (UniProt Q6SZW1); assay: blocking NAD cleavage by SARM1 SAM-TIR – cell lysate, NAD-Glo luminescence (AID 1508614;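 active = compound whose remaining NAD level is above about 45 nM, limit read from the data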;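 note: higher remaining NAD means stronger inhibition of SARM1 NADase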); settings: SAM-TIR HEK293T lysate NADase, at 1 µM, stronger effect = higher value
[15] = target: Mitogen-activated protein kinase 7 (Homo sapiens) (UniProt Q13164); assay: Gal4-ERK5 driven luciferase induction – cell-based, HTS, primary screen (AID 1508626;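 active = luciferase signal above three times the same-plate solvent-only control wells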;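 note: luciferase driven by Gal4-ERK5 fusion binding five Gal4 sites before minimal TATA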); settings: HeLa Gal4-ERK5 transactivation, 18 h, at 5 µM, stronger effect = higher value
[16] = growth inhibition, single agents and combos, ICB984, cell-based, cisplatin or BGB combos, synergistic combos for chromothripsis tumors (AID 1671451; call rule not given here;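 note: cells exposed for 96 hours before readout; 0% = vehicle DMSO and 100% = killing by high DMSO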); settings: ICB984 medulloblastoma cells, drug combinations, stronger effect = higher value
F380Y = assay: BK channel mutant inhibitors and activators – cell-based, U2OS BacMam, thallium flux, beta subunits, selectivity assay, profiling panel (AID 1259406;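 active = thallium flux through the channel raised or lowered by more than 3 SD from vehicle-only wells, actives on both sides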;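 note: initial slope of Thallos dye fluorescence rise after thallium is added; log ratio against the mean of 0.3% DMSO vehicle wells on the same plate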); settings: U2OS BacMam BK variants, at 30 µM
F380Y/beta1 = assay: as above; settings: U2OS BacMam BK variants, at 30 µM
F380Y/beta2Delta = assay: as above; settings: U2OS BacMam BK variants, at 30 µM
[17] = drug combination growth inhibition, ovarian cancer – cell-based, oncology-focused library, rucaparib conditional, profiling panel (AID 1508598); settings: patient-derived ovarian cancer cells, CellTiter-Glo viability, 144 h, stronger effect = lower value
[18] = measured here: epithelial PC-3E GFP cell survival
[19] = measured here: mesenchymal TEM4-18 mCherry cell survival
[20] = stronger effect = lower value, cell number ratio, induced over uninduced
[21] = measured here: relative caspase fold change +Dox/-Dox
[22] = measured here: total cells with miR-34 induction, stronger effect = lower value
[23] = measured here: total cells without miR-34 induction
[24] = MELAS cybrid survival, CellTiter-Glo 48 h, stronger effect = higher value
[25] = Rieske KO mouse fibroblast survival, CellTiter-Glo 72 h
[26] = measured here: 5 uM single agent, at 5 µM

Sequence of Mitogen-activated protein kinase 7 (Homo sapiens) (Q13164 whole entry, looked up, the tested form may be a part): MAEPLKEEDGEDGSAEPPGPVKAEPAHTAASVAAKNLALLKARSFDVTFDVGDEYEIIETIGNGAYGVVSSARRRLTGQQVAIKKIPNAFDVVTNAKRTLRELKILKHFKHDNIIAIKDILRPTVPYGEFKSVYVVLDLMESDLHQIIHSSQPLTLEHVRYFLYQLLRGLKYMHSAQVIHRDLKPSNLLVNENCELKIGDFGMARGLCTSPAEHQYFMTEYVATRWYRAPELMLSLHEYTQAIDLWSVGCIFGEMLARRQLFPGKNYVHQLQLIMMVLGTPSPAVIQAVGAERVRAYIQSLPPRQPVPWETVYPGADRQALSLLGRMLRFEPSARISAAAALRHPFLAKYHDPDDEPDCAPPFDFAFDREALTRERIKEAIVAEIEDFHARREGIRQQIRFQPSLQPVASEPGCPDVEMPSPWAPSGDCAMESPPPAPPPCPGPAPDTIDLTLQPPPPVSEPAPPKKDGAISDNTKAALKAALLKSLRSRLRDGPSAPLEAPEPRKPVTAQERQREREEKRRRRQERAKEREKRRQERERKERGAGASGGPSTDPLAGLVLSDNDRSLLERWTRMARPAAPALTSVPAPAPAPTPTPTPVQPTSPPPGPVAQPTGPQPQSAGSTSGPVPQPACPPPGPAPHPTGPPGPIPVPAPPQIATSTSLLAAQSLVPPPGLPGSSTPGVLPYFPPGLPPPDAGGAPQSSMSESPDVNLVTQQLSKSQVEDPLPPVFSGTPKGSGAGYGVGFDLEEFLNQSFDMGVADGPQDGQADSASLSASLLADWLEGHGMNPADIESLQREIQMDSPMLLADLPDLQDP
Sequence of 6-phosphogluconate dehydrogenase, decarboxylating (Homo sapiens) (P52209 whole entry, looked up): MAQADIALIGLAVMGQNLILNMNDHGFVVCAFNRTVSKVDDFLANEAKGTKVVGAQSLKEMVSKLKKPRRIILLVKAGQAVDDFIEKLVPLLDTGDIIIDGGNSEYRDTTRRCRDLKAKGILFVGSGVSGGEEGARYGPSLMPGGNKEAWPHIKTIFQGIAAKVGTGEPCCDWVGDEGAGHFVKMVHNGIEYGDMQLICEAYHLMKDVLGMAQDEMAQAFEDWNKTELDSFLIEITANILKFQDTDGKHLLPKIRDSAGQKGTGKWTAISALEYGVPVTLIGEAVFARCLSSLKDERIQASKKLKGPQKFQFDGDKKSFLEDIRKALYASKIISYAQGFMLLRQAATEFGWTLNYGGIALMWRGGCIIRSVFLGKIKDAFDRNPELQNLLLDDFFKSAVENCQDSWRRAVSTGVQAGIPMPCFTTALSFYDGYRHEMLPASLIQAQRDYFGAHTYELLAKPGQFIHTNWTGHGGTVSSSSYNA
Sequence of NAD(+) hydrolase SARM1 (Homo sapiens) (Q6SZW1 whole entry, looked up, the tested form may be a part): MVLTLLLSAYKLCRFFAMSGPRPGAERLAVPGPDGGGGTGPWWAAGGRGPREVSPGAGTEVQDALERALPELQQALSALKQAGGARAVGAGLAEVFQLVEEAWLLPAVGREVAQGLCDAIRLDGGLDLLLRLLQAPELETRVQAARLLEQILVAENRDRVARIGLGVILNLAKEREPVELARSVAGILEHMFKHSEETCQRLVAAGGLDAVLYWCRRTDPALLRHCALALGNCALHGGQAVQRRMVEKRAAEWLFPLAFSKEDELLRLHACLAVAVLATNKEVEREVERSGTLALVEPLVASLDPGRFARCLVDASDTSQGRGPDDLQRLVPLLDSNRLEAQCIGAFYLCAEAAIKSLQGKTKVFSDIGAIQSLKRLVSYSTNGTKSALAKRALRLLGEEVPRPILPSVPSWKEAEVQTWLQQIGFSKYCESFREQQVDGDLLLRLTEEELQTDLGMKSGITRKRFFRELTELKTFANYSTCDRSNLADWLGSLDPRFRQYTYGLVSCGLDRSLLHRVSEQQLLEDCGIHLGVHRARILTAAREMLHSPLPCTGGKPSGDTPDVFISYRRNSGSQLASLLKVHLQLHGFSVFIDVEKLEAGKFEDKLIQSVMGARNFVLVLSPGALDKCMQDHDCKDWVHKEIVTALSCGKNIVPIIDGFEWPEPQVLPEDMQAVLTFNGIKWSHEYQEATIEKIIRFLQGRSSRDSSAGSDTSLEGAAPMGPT

CS(=O)(=O)OCCCCOS(C)(=O)=O
1.41 and 0.655 and 1.42: fold change [12, 21]
inactive: nuclear beta-catenin stimulation ([1]; at 10 µM) 1.2% | insulin secretion stimulation [2] 0.2% | viability decrease [3] 3.6% | tube area decrease [4] 32.5% | GLP1 secretion stimulation [5] -1.7% | inhibition of viability [6] -1.23% | viability decrease (inhibition) [7] 31.8% | viability decrease (inhibition) [8] -11% | inhibition [9] 1.77% | mean signal [10] 241 | red/green cell ratio (normalised) [11] 1.02 | fold change [12, 20] 0.955 and 0.888 and 0.86 | z-score [13, 24] -0.182 and -0.283 | remaining NAD [14] 10 nM | luciferase signal [15] 52 AU | inhibition ([16]; at 0.5 µM) -25.5% and -7% | log fold change Tl+ flux (F380Y) -0.0118 | log fold change Tl+ flux (F380Y/beta1) 0.0504 | log fold change Tl+ flux (F380Y/beta2Delta) 0.00156
-13.7% and -14%: inhibition ([16]; BGB IC40 combo, at 0.005 µM)
-50.4% and -16.4%: inhibition ([16]; cisplatin combo, at 5 µM)
-7.43% and 3.18%: inhibition ([16]; BGB IC40 combo, at 0.05 µM)
-15.4% and -25.1%: inhibition ([16]; BGB IC20 combo, at 0.005 µM)
-9.08% and -3.26%: inhibition ([16]; cisplatin combo, at 0.5 µM)
-0.743 and -0.155: z-score [13, 25]
1.19: normalised cell number [11, 19]
1.16: normalised cell number [11, 18]
10200 and 8020: cell count [12, 23]
-11.3% and 3.18%: inhibition ([16]; cisplatin combo, at 0.05 µM)
0.6%: nuclear beta-catenin stimulation ([1]; stimulation, at 2 µM)
9740 and 7120 and 8790: cell count [12, 22]
-29.1% and 6.4%: inhibition [16, 26]

S=c1nc[nH]c2nc[nH]c12
active: viability decrease [3] 77.7% | tube area decrease [4] 95.3% | inhibition of viability [6] 83.2% | viability decrease (inhibition) [7] 107% | viability decrease (inhibition) [8] 79.1% | viability ([17]; at 0.000305 µM, OCI-P5x cells, with rucaparib 20 µM, 100% = cells with rucaparib alone) 94.6% | viability ([17]; at 0.000305 µM, OCI-P5x cells, without rucaparib) 92.1% | viability ([17]; at 0.00122 µM, OCI-P5x cells, with rucaparib 20 µM, 100% = cells with rucaparib alone) 98.4% | viability ([17]; at 0.00122 µM, OCI-P5x cells, without rucaparib) 94.6% | viability ([17]; at 0.00488 µM, OCI-P5x cells, with rucaparib 20 µM, 100% = cells with rucaparib alone) 99.6% | viability ([17]; at 0.00488 µM, OCI-P5x cells, without rucaparib) 90.4% | viability ([17]; at 0.0195 µM, OCI-P5x cells, with rucaparib 20 µM, 100% = cells with rucaparib alone) 94.9% | viability ([17]; at 0.0195 µM, OCI-P5x cells, without rucaparib) 84.4% | viability ([17]; at 0.0781 µM, OCI-C5x cells, without rucaparib) 95.4% | viability ([17]; at 0.0781 µM, OCI-P5x cells, with rucaparib 20 µM, 100% = cells with rucaparib alone) 90.4% | viability ([17]; at 0.0781 µM, OCI-P5x cells, without rucaparib) 87.6% | viability ([17]; at 0.313 µM, OCI-C5x cells, without rucaparib) 91.6% | viability ([17]; at 0.313 µM, OCI-P5x cells, with rucaparib 20 µM, 100% = cells with rucaparib alone) 89.7% | viability ([17]; at 0.313 µM, OCI-P5x cells, without rucaparib) 86.1% | viability ([17]; at 1.25 µM, OCI-C5x cells, without rucaparib) 93.1% | viability ([17]; at 1.25 µM, OCI-P5x cells, with rucaparib 20 µM, 100% = cells with rucaparib alone) 87.9% | viability ([17]; at 1.25 µM, OCI-P5x cells, without rucaparib) 80.6% | viability ([17]; at 5 µM, OCI-P5x cells, with rucaparib 20 µM, 100% = cells with rucaparib alone) 79% | viability ([17]; at 5 µM, OCI-P5x cells, without rucaparib) 79.9% | luciferase signal [15] 2730 AU
1.07: normalised cell number [11, 19]
0.195 and 0.755: z-score [13, 25]
-14.4% and -4.47% and -23%: inhibition ([16]; BGB IC40 combo, at 0.05 µM)
-34.5% and -9.53% and -28.9%: inhibition [16, 26]
-3.58% and -36.1% and -37.1%: inhibition ([16]; cisplatin combo, at 5 µM)
1.42: normalised cell number [11, 18]
-10.3% and -30.1% and -29.5%: inhibition ([16]; BGB IC20 combo, at 0.005 µM)
1.23 and 0.341 and 5.81: fold change [12, 21]
-14.4% and -8.61% and -23%: inhibition ([16]; cisplatin combo, at 0.05 µM)
-20.2% and -36.3% and -18.2%: inhibition ([16]; BGB IC40 combo, at 0.005 µM)
5690 and 7180 and 6280: cell count [12, 22]
7180 and 7540 and 7700: cell count [12, 23]
0.0168 (inactive) and 3.92 (active): z-score [13, 24]
inactive: nuclear beta-catenin stimulation ([1]; at 10 µM) -0.9% | insulin secretion stimulation [2] 0.6% | GLP1 secretion stimulation [5] -0.7% | inhibition [9] -3.59% | mean signal [10] 247 | red/green cell ratio (normalised) [11] 0.76 | fold change [12, 20] 0.793 and 0.952 and 0.815 | viability ([17]; at 0.000305 µM, OCI-C5x cells, with rucaparib 10 µM, 100% = cells with rucaparib alone) 120% | viability ([17]; at 0.000305 µM, OCI-C5x cells, without rucaparib) 111% | viability ([17]; at 0.00122 µM, OCI-C5x cells, with rucaparib 10 µM, 100% = cells with rucaparib alone) 110% | viability ([17]; at 0.00122 µM, OCI-C5x cells, without rucaparib) 105% | viability ([17]; at 0.00488 µM, OCI-C5x cells, with rucaparib 10 µM, 100% = cells with rucaparib alone) 111% | viability ([17]; at 0.00488 µM, OCI-C5x cells, without rucaparib) 100% | viability ([17]; at 0.0195 µM, OCI-C5x cells, with rucaparib 10 µM, 100% = cells with rucaparib alone) 104% | viability ([17]; at 0.0195 µM, OCI-C5x cells, without rucaparib) 109% | viability ([17]; at 0.0781 µM, OCI-C5x cells, with rucaparib 10 µM, 100% = cells with rucaparib alone) 123% | viability ([17]; at 0.313 µM, OCI-C5x cells, with rucaparib 10 µM, 100% = cells with rucaparib alone) 106% | viability ([17]; at 1.25 µM, OCI-C5x cells, with rucaparib 10 µM, 100% = cells with rucaparib alone) 105% | viability ([17]; at 5 µM, OCI-C5x cells, with rucaparib 10 µM, 100% = cells with rucaparib alone) 126% | viability ([17]; at 5 µM, OCI-C5x cells, without rucaparib) 107% | remaining NAD [14] 10 nM | inhibition ([16]; at 0.5 µM) -13.7% and -13.9% and -17.8% | log fold change Tl+ flux (F380Y) -0.0324 | log fold change Tl+ flux (F380Y/beta1) -0.00111 | log fold change Tl+ flux (F380Y/beta2Delta) -0.00985
0.6%: nuclear beta-catenin stimulation ([1]; stimulation, at 2 µM)
-25.2% and -17.5% and -28.1%: inhibition ([16]; cisplatin combo, at 0.5 µM)
